Source: PubChem BioAssay
The source made the active and inactive calls.

What was measured:
[1] = target: Albumin (Bos taurus) (UniProt P02769); assay: compounds binding labelled BSA control protein – biochemical, small-molecule microarray, Alexa647 label, 635/667 nm fluorescence, artefact control for SMM control protein annotation, profiling panel (AID 1118); settings: BSA-A647 binding, fluorescence 635 nm, higher = more signal;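 further: score merges 667 nm emission intensity and signal-to-noise per printed compound spot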
[2] = probe aXIP binding to arrayed compounds – biochemical, NeuroSMM set, 635/667 nm fluorescence, primary screen (AID 1119); settings: small-molecule microarray, higher = more signal, called active from +8 up or from −8 down;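 further: probe is the protein aXip251-270 applied at 1 µg/mL to compound-printed slides; binding of probe to printed compounds measured as 667 nm fluorescence plus signal to noise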
[3] = probe aNOTCH3 binding on compound microarray – biochemical, small-molecule microarray, 635/667 nm fluorescence, primary screen (AID 1120); settings: higher = more signal;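 further: probe is a biotin-tagged antibody raised against NOTCH3 rather than NOTCH3 protein; score merges spot fluorescence near 667 nm with spot signal to noise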
[4] = probe aNOTCH2 binding on compound microarray – biochemical, small-molecule microarray, 635/667 nm fluorescence, primary screen (AID 1121); settings: higher = more signal;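 further: score merges feature fluorescence read at 667 nm with its signal to noise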
[5] = target: Carbonic anhydrase 2 (Homo sapiens) (UniProt P00918); assay: compounds binding carbonic anhydrase 2 – biochemical, small-molecule microarray, Alexa647-labelled CAII, profiling panel (AID 1122); settings: CAII-A647 binding fluorescence, higher = more signal
[6] = COS7 lysate on small-molecule microarray, probe aHis, 635 nm (AID 1123); settings: COS7 cell lysate, fluorescence, higher = more signal;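 further: z-score combines 667nm fluorescence intensity with signal-to-noise per printed compound spot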
[7] = probe aLAP1 signal on lysate-treated microarray – cell lysate, small-molecule microarray, COS7 lysate, primary screen (AID 1124); settings: probe aLAP1, fluorescence, higher = more signal;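 further: lysate comes from COS7 cells expressing LAP1 and is applied at 0.3 µg/mL; score merges spot fluorescence near 667 nm with signal-to-noise over triplicate slides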
[8] = test system: Sam68 (KHDRBS1); assay: compounds binding KHDRBS1 protein – biochemical, small-molecule microarray, 635 nm fluorescence, primary screen (AID 1125); settings: higher = more signal;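 further: score merges 667 nm channel intensity with signal to noise over triplicate slides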
[9] = test system: Chordin-like protein 2 (CHRDL2); assay: compounds binding chordin-like 2 – biochemical, small-molecule microarray, 635 nm fluorescence, primary screen (AID 1126); settings: fluorescence 635 nm, higher = more signal;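 further: printed compound slides probed with Chrdl2 protein at 4 µg/mL for 1 h at 4 C; score merges 667 nm emission intensity with signal to noise over three replicate slides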
[10] = target: Concanavalin-A (Canavalia ensiformis) (UniProt P02866); assay: compounds binding concanavalin A lectin – biochemical, small-molecule microarray, Alexa647 label, 635 nm, artefact control for SMM control protein annotation, primary screen (AID 1127); settings: ConA-A647 binding fluorescence, higher = more signal;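 further: z combines 667 nm emission intensity with signal-to-noise across three replicate slides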
[11] = compounds binding Alexa647 anti-His antibody – biochemical, small-molecule microarray, 635 nm fluorescence, artefact control for SMM control protein annotation, primary screen (AID 1128); settings: higher = more signal;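 further: score merges feature fluorescence with signal-to-noise for each printed compound spot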
[12] = test system: Human papillomavirus type 1a E7 protein (residues 1-88); assay: HPV1a E7 small-molecule binders, primary screen, biochemical, small-molecule microarray, residues 1-88, 635 nm (AID 1129); settings: small-molecule microarray binding, fluorescence 635 nm; higher = more signal
[13] = target: Focal adhesion kinase 1 (Homo sapiens) (UniProt Q05397); assay: PTK2 protein binding on printed compound slides – biochemical, small-molecule microarray, 635/667 nm fluorescence, BSA, DTT, primary screen (AID 1130); settings: 635 nm fluorescence, higher = more signal;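 further: composite of spot emission at 667 nm and signal to noise over triplicate slides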
[14] = test system: Fibrinogen (Alexa647-labelled); assay: Alexa647-fibrinogen binding to printed small molecules – biochemical, small-molecule microarray, 635/667 nm fluorescence, artefact control for SMM control-protein annotation, profiling panel (AID 1131); settings: fibrinogen-A647 binding fluorescence, higher = more signal;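 further: z-score merges 667 nm fluorescence with per-spot signal-to-noise over triplicate slides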
[15] = target: Follistatin (Homo sapiens) (UniProt P19883); assay: FST protein binding to printed compounds – biochemical, small-molecule microarray, 635/667 nm fluorescence, primary screen (AID 1132); settings: 635 nm fluorescence, higher = more signal
[16] = target: Fibroblast growth factor 2 (Homo sapiens) (UniProt P09038); assay: basic fibroblast growth factor binding to printed compounds – biochemical, small-molecule microarray, 635/667 nm fluorescence, primary screen (AID 1133); settings: FGF2, fluorescence 635/667, higher = more signal
[17] = JC-1 mitochondrial potential readout, lung cancer cells – cell-based, A549, JC-1 fluorescence, basal, 24 h, 100 nL, profiling panel (AID 1138); settings: higher = more signal;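 further: A549 lung adenocarcinoma cells under basal conditions with no added stimulus; test concentration not given here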
[18] = test system: Lefty1; assay: Lefty1 protein binding to printed compounds – biochemical, small-molecule microarray, 635/667 nm fluorescence, primary screen (AID 1139); settings: fluorescence 635/667, higher = more signal
[19] = test system: wheat germ agglutinin (Triticum aestivum), Alexa647-labelled; assay: Alexa647-WGA lectin binding to printed small molecules – biochemical, small-molecule microarray, 635/667 nm fluorescence, artefact control for SMM control-protein annotation, profiling panel (AID 1140); settings: WGA-A647 binding, 635 nm fluorescence, higher = more signal;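 further: score merges 667 nm feature emission with signal to noise over triplicate slides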
[20] = target: Luciferin 4-monooxygenase (Photinus pyralis) (UniProt P08659); assay: inhibition of purified Photinus pyralis luciferase – biochemical, luminescence, purified enzyme, 2006 set, primary screen (AID 1141); settings: purified firefly luciferase, SteadyGlo luminescence, 30 min; higher = more signal, called active from +8 up or from −8 down;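 further: cell-free assay with purified firefly luciferase at 100 ng per well in PBS; test concentration not given here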
Sequence of Luciferin 4-monooxygenase (Photinus pyralis) (P08659 whole entry, looked up): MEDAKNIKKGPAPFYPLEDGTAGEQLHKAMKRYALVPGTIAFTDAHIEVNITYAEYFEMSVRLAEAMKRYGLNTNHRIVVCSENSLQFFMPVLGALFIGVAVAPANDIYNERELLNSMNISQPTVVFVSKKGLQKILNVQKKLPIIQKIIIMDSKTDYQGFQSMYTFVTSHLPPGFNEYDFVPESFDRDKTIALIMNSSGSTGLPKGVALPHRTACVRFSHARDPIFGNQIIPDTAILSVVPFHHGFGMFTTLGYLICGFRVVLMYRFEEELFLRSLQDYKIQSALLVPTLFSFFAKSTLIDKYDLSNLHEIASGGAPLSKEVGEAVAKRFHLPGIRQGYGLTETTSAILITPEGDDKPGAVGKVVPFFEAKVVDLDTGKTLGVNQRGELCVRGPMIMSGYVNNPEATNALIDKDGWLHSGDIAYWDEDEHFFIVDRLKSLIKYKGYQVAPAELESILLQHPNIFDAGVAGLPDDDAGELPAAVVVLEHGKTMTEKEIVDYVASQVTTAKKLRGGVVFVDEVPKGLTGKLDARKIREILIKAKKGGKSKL

Sequence of Focal adhesion kinase 1 (Homo sapiens) (Q05397 whole entry, looked up): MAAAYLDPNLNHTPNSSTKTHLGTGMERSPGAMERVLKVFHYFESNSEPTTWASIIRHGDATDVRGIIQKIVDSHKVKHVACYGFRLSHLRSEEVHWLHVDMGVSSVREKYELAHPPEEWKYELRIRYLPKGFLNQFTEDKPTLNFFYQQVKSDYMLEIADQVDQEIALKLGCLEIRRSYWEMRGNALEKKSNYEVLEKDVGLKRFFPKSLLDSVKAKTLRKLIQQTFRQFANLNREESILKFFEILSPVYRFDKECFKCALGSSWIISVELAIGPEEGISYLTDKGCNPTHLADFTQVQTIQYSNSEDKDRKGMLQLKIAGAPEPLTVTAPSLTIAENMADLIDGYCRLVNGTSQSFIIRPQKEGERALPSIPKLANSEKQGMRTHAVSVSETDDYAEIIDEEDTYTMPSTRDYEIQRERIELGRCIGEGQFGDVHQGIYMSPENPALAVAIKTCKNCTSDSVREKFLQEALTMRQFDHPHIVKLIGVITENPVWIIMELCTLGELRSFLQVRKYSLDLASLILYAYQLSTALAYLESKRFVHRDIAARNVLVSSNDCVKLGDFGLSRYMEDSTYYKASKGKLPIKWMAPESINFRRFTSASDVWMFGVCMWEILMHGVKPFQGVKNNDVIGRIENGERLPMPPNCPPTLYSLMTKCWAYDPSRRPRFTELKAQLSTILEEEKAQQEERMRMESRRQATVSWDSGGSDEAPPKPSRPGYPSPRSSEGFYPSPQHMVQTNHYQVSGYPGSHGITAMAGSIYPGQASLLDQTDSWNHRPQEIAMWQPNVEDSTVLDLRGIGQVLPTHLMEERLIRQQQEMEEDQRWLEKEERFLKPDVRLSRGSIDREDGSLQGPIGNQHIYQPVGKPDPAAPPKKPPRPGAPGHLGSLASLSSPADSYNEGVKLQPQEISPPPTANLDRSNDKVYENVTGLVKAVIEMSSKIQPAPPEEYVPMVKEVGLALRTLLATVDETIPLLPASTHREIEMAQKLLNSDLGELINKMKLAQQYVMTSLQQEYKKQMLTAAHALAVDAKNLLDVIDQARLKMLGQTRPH
Sequence of Follistatin (Homo sapiens) (P19883 whole entry, looked up): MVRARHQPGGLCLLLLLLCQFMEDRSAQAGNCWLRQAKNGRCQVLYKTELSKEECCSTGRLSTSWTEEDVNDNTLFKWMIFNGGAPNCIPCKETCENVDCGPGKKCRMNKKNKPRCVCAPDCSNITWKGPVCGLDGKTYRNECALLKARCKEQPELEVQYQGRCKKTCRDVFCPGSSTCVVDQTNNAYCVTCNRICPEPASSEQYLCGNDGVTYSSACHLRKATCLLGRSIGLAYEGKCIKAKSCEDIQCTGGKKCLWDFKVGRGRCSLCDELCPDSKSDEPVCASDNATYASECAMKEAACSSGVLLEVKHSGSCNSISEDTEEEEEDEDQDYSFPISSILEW
Sequence of Fibroblast growth factor 2 (Homo sapiens) (P09038 whole entry, looked up): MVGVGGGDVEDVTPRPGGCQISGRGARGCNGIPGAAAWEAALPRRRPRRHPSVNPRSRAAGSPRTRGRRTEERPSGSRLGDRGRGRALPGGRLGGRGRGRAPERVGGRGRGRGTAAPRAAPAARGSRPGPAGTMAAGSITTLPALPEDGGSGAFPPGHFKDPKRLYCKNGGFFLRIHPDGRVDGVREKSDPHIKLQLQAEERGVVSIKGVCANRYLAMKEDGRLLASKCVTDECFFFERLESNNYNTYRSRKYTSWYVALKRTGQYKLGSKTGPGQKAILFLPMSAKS
Sequence of Concanavalin-A (Canavalia ensiformis) (P02866 whole entry, looked up): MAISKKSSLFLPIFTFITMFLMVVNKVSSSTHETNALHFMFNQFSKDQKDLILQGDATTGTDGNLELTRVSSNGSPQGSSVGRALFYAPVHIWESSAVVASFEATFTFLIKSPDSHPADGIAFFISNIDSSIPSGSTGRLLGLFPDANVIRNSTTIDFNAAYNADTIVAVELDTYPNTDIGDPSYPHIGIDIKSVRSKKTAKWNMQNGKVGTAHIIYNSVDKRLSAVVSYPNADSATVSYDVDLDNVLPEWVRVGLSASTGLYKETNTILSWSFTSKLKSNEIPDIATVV
Sequence of Albumin (Bos taurus) (P02769 whole entry, looked up): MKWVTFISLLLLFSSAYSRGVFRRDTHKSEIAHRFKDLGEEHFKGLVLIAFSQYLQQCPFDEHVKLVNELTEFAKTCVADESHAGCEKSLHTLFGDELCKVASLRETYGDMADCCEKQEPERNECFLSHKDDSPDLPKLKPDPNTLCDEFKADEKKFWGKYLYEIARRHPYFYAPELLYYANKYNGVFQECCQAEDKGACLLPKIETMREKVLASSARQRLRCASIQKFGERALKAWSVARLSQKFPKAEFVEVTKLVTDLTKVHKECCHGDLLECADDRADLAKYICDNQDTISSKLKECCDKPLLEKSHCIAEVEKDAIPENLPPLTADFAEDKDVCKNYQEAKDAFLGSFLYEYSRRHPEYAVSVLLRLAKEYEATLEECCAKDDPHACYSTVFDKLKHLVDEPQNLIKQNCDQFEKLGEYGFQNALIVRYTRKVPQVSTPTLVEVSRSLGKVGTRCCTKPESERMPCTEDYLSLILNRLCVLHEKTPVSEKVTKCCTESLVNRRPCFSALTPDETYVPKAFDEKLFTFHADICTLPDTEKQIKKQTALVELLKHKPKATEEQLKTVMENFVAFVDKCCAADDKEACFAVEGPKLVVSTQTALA

| SMILES | composite z-score [1] | composite Z-score [2] | composite z-score [3] | composite z-score [4] | composite z-score [5] | composite z-score [6] | composite z-score [7] | composite z-score [8] | composite z-score [9] | composite z-score [10] | composite z-score [11] | composite z-score [12] | composite z-score [13] | composite z-score [14] | composite z-score [15] | composite z-score [16] | z-score [17] | composite z-score [18] | composite z-score [19] | z-score [20] |
| --- | --- | --- | --- | --- | --- | --- | --- | --- | --- | --- | --- | --- | --- | --- | --- | --- | --- | --- | --- | --- |
| CCOC(=O)C1=CC[C@@H](c2ccc(C(F)(F)F)cc2)N(S(=O)(=O)c2ccc(C)cc2)[C@H]1c1ccccc1 | 0.871 | 0.506 (inactive) | 0.158 | 0.21 | 0.603 | 2.27 | 0.782 | 1.31 | -0.863 | 1.13 | 2.1 | 1.21 | 0.81 | 0.955 | 0.377 | -0.149 | -1.9 | 0.0777 | 1.22 | 0.849 (inactive) |
| O=C(O)[C@H](Cc1ccccc1)n1cc(-c2ccccc2)nn1 | 0.0644 | 0.52 (inactive) | -0.0313 | -0.164 | 0.155 | -0.065 | 0.277 | 0.187 | 0.238 | 0.362 | 0.347 | 0.6 | 0.218 | 0.368 | 0.571 | 0.607 | -0.469 | 0.206 | 0.651 | 0.899 (inactive) |
| O=C(O)[C@@]1(CCS(=O)(=O)c2ccccc2)N=C(c2ccc(OCCCO)cc2)O[C@H]1c1ccccc1 | 0.978 | -0.83 (inactive) | 0.156 | -0.0331 | 0.864 | 2.21 | -0.334 | 1.2 | -0.765 | 0.766 | 2.65 | 0.23 | 0.264 | 0.993 | 0.265 | -0.761 | 0.175 | -0.387 | 0.763 | -1.56 (inactive) |
| O=C1N(CCS(=O)(=O)c2ccccc2)c2ccccc2[C@@H]2OC(c3ccc(OCCCO)cc3)=N[C@]12Cc1ccccc1 | 0.484 | -0.209 (inactive) | 0.126 | -0.0244 | 0.391 | 0.898 | 0.474 | 1.3 | 0.837 | 1.12 | 1.65 | 1.19 | 1.05 | 0.959 | 1.43 | 1.71 | 2.29 | 1.18 | 0.668 | -11.5 (active) |
| CN1C(=O)C2C=CC(C(O)c3ccc(F)cc3)N(N(c3ccccc3)c3ccccc3)C2C1=O (stereo not given) | 0.698 | 2.43 (inactive) | 0.206 | 0.0264 | 0.506 | 2.82 | 0.0833 | -0.0714 | -0.69 | 0.324 | 0.202 | 0.619 | 0.0202 | -1.13 | 0.605 | -0.615 | 0.351 | -0.128 | 0.296 | 0.0492 (inactive) |
| C=C(CCCC)/C(=C/C[C@@H](OC(C)=O)c1cccc(OCCO)c1)c1cnc2ccccc2c1 | 0.0156 | 0.785 (inactive) | 0.0141 | -0.124 | 0.687 | 0.366 | -0.0843 | 0.788 | 0.777 | 0.606 | 1.35 | 0.157 | -0.0542 | 0.0837 | 1.4 | 1.18 | 0.908 | 1.37 | 0.978 | -0.245 (inactive) |
| CCOC(=O)C1=CC[C@H]2C(=O)N(c3ccccc3)C(=O)[C@@H]12 | 0.916 | 1.58 (inactive) | 0.0893 | -0.046 | 0.848 | 2.7 | 0.786 | 1.31 | 0.613 | 1.05 | 2.18 | 1.32 | 0.291 | 1.04 | 1.24 | 0.385 | -1.44 | 0.655 | 0.56 | 0.332 (inactive) |
| C=C[C@H](C)[C@@H](OC(=O)Nc1ccc(SC)cc1)c1ccc(O)c2ccccc12 | 0.0219 | -0.552 (inactive) | 0.0636 | -0.0928 | 0.609 | 1.84 | 0.188 | 1.32 | 1.13 | 1.02 | 3.14 | 1.24 | 0.183 | 0.294 | 1.37 | 1.54 | -1.7 | 1.1 | 0.108 | -2.61 (inactive) |
| COC(=O)[C@@]1(Cc2ccccc2)[C@H]2c3cc(C(=O)N4CCCC4)n(Cc4c(CO)[nH]cc(C)c4=O)c3C[C@H]2CN1C(=O)c1ccccc1 | 0.677 | -0.0461 (inactive) | 0.0076 | 0.154 | 0.701 | 2.64 | 1.32 | 0.109 | -0.174 | 0.0417 | 1.18 | 0.93 | 0.777 | 0.827 | 0.518 | -0.258 | -0.0421 | -0.816 | 1.05 | 2.49 (inactive) |
| COc1ccc([Si](C)(C)[C@@H]2[C@@H](CC(=O)N3CCC[C@H]3CO)O[C@]3(C(=O)N(Cc4cccc(I)c4)c4ccccc43)[C@H]2C)cc1 | -0.392 | 0.119 (inactive) | 0.175 | -0.0956 | 0.644 | 0.066 | 0.0817 | 1.31 | 1.45 | 0.938 | 2.04 | 0.781 | -0.204 | 0.591 | 1.39 | 1.76 | -0.77 | 1.64 | 0.481 | -0.368 (inactive) |
| COCCCNC(=O)[C@@H]1c2ccccc2C(=O)N(Cc2ccccc2OC)[C@H]1c1ccc(CO)cc1 | 0.459 | 0.414 (inactive) | -0.0932 | -0.155 | 0.711 | 1.36 | -0.355 | -0.268 | 0.447 | 0.948 | 2.1 | 0.133 | 0.503 | -0.444 | 0.832 | 1.42 | -0.374 | 1.07 | 0.701 | 1.43 (inactive) |
